This is part of a sample that, as a whole, favours compounds with a hit. Of some 83,000 tested, about 20% had one in any assay.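 Activity criterion: percent growth below 10, measured after cells in 96-well plates were exposed to a single compound concentration for 48 hours.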 A number with no mark means an inactive call. Activity calls are given as the source filed them.

This experiment relates to MALME-3M melanoma. Nature of the experiment: NCI-60 one-dose screen, 48 h (100 = growth as untreated, 0 = no growth, -100 = all killed). Conditions: 10 µM unless noted.
For `O=Nc1c2cccnc2n2nnc3ccc(Cl)cc3c12`, the growth was 23.7%.

Turning to `Cc1ccc(-c2c3c(N)c4c(nc3nc3c2c(C)nn3-c2ccccc2)CCC4)cc1`, the growth is 91.5%. Then `CCSCC1CC(O)(c2ccccc2)C(c2ccccc2)C(c2ccc(Cl)cc2)O1` (configuration not stated), with -34.7% (active); and `COc1ccc(/C=C/C(=O)c2cccc(NS(C)(=O)=O)c2)cc1`, with 112%. Then `C[N+]1(C)C2CC[C@@H]1CC(OC(=O)C(O)c1ccccc1)C2` (some centres not stated), with 94.1%. Then `C[C@]12CC[C@H](O)CC1=CC[C@@H]1[C@@H]2CC[C@]2(C)C(c3cccnc3)=CC[C@@H]12`, with 70.8%. For `CSc1nc2nc3c(nc2c(=O)n1C)C(=O)c1ccccc1C3=O`, the growth was -93% (active). Then `O=C1/C(=C\c2coc3ccccc3c2=O)c2ccccc2N1c1c(Cl)cccc1Cl`, with 83.8%; and `Cn1c(N2N=C(c3ccc(Cl)cc3)CC2c2ccccc2)nc(-c2ccccc2)c(C#N)c1=O` (configuration not stated), with 97.6%; and `Clc1ccc2c(c1)C(Br)c1cc(Cl)cc(Cl)c1-2` (configuration not stated), with 45.1%. `CCCCCCCCCCCCC1CCCC(C)C1` (configuration not stated): the growth was 93.3%. Then `CCN(CC)c1ccc(/C=C/C(=O)c2cccc(NS(C)(=O)=O)c2)cc1`, with 76.2%. To `Cc1ccc(OCC(=O)Nc2ccc(Oc3ccccc3)cc2)c([N+](=O)[O-])n1` belongs 87.7%; to `COc1ccc(-c2c3c(N)nc(-c4ccncc4)nc3nc3c2c(C)nn3-c2ccccc2)cc1`, 76%. Turning to `CCOC(=O)CCC(=O)O[C@H]1[C@H](O[C@@H]2[C@@H](C)[C@H](O[C@H]3C[C@@](C)(OC)[C@@H](O)[C@H](C)O3)[C@@H](C)C(=O)O[C@H](CC)[C@@](C)(O)[C@H](O)[C@@H](C)C(=O)[C@H](C)C[C@@]2(C)O)O[C@H](C)C[C@@H]1N(C)C`, the growth is 99.4%. Then `O=[N+]([O-])c1cc([N+](=O)[O-])c(N2CCCC2)cc1NN=C(c1ccc(O)cc1)c1ccc(O)cc1`, with 140%; and `O=C(N/N=C/c1cccc([N+](=O)[O-])c1)c1ccc(Br)o1`, with 115%.

(Values after PubChem BioAssay (NCI).)
